Prx2 Sm inh = Schistosoma mansoni Prx2 inhibition | S. mansoni Prx2 activity coupled to TGR/GSH (TGR is thioredoxin glutathione reductase), NADPH fluorescence loss, qHTS | Potency, µM | 65,000 tested, 0.07% active
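Purified S. mansoni TGR and Prx2 in pH 7.4 phosphate buffer with EDTA and Tween-20 were preincubated with compounds for 15 min. Further NADPH/GSH was added, then a 2.5 mM H2O2 aliquot initiated turnover, followed kinetically by NADPH fluorescence.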
AmpC det inh = blocks E. coli AmpC beta-lactamase in presence of detergent; purified AmpC, nitrocefin hydrolysis with detergent; P00811; AID 584; Potency, µM (titrated, usually from 28.7 µM), for inactives: at the top dose activity change, negative = inhibition; 71,000 tested, 0.09% active; active means well fitted curve in the direction sought with a large enough effect; inconclusive means small, poorly fitted or top-dose-only effect; further: on the % scale 0 is the no-effect control and ±100 the full control effect
Target sequence (P00811 whole entry, looked up): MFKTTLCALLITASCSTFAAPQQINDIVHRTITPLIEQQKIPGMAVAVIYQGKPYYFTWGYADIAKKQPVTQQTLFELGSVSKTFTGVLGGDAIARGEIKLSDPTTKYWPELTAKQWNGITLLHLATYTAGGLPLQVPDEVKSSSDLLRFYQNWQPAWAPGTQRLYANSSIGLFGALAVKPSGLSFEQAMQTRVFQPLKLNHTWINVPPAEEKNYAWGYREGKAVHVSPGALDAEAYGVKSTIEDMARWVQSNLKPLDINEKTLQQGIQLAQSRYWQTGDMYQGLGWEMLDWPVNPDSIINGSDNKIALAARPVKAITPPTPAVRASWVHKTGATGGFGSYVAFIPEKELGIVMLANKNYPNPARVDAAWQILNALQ
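E. coli AmpC (5.3 nM) in 20 mM phosphate pH 7.0 with 0.01% Triton X-100, preincubated 15 min RT with compound; nitrocefin (2 uL of 800 uM stock) hydrolysis followed by 480 nm absorbance every 20 s over 4 min.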
Anthrax LT inh = anthrax lethal toxin internalization inhibition; Cells, anthrax lethal toxin internalization, FRET ratio (460/530); Potency, µM (series often up to 40 µM), inactives show at the highest dose activity change, negative = inhibition, hits mostly inhibitors; 70,000 tested, 0.67% active; further: on the % scale 0 is the no-effect control and ±100 the full control effect; nearly all actives have a fitted effect of over 50% in size
AmpC nodet inh = blocks E. coli AmpC beta-lactamase in absence of detergent. Potency, µM (series often up to 28.7 µM), inactives show at the top dose activity change, negative = inhibition. P00811. AID 585. 71,000 tested, 1.8% active. AmpC nitrocefin hydrolysis, absorbance 480 nm, no detergent; further: % of control where 0% means no effect
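AmpC in 20 mM phosphate buffer pH 7.0 was preincubated 15 min at room temperature with compounds. Nitrocefin (800 uM stock) was then added and hydrolysis followed at 480 nm every 20 s for 4 min.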
Starred values were filed as active, the others as inactive; ? = inconclusive; nt = no result shown; ! = a repeat was not active; [ ] = another dose, or the depositor's remark. Only some compounds are listed: those with a hit (about 2.4% of all), similar ones and a draw of the others. Unless noted, the call rests on the fitted dose curve. Potency means the concentration at half of the fitted maximal effect.

SMILES	Prx2 Sm inh	AmpC det inh	Anthrax LT inh	AmpC nodet inh
COc1ccc(-c2noc(-c3cc(C)cc(C)c3)n2)cc1OC	>57	8%	-25%	1.3µM*[single pt active]
COc1ccccc1C(=O)N(Cc1nc(-c2ccc(Cl)cc2)no1)C(C)C	>57	14%	13µM*	92%
O=C(NCCc1ccccc1)C1CCCN(S(=O)(=O)c2cccs2)C1 (centres undefined)	>57	12%	-5%	4µM*[single pt active]
Cn1c(-c2cccc(Br)c2)cnc1NCc1cccnc1	>57	9%	-10%	12%
C[C@@H](O)[C@H]1C(=O)N2C(C(=O)O)=C(S[C@@H]3CN[C@H](C(=O)N(C)C)C3)[C@H](C)[C@H]12	>57	-1%[12.8 µM]	0.5µM*	27%[12.8 µM]
COc1cccc(-c2ccc3ncnc(N(C)Cc4ccco4)c3c2)c1	>57	10µM*	?	6.3µM*
O=S(=O)(c1ccccc1)N1CCC2(CCCN(c3ccncc3)C2)CC1	>57	-4%	1µM*	21%
CCSCC[C@H](N)C(=O)O	>57	1%[5.75 µM]	2%[8 µM]	3%[5.75 µM]
Cc1cc(N2CCCN(C)CC2)nc2cc(Cl)ccc12	nt	6%	10µM*	37%
CC(C)C[C@H](N)c1nnc(S(=O)(=O)Cc2cccc(F)c2)o1	>57	2.5µM*	?	?
CC1CCC(NC(=O)C2(C)CCC(=O)N2Cc2cccnc2)CC1 (centres undefined)	>57	12%	-2%	4µM*[single pt active]
C=CCSc1nnc(Cc2cc(=O)[nH]c(=O)[nH]2)n1-c1cc(C)ccc1C	>57	14%	-26%	4%
COC(=O)[C@@]1(Cc2ccccc2)[C@H]2c3cc(C(=O)N(C)C)n(Cc4ccsc4Br)c3C[C@H]2CN1C(=O)c1ccccc1	>57	0%	?	137%
O=C(Nc1ncc(Br)s1)C(Cc1ccccc1)n1cccc1 (centres undefined)	>57	3%	?	13µM*
CCSC1(SCC)N=C(N)C2(C#N)C(c3ccccc3)NC3=C(CCC3)C12C#N (centres undefined)	>57	-3%	?	8%
Cn1c(=O)c(=O)n(C)c2cc(S(=O)(=O)N3CCOCC3)ccc21	>57	-2%	-7%	-16%
CCOc1ccc(N(CC(=O)N2CCCC2)S(=O)(=O)c2c(C)noc2C)cc1	>57	9%	-12%	4µM*[single pt active]
COc1ccc(Nc2nc(N3CCCC3)nc3ccccc23)c(OC)c1	>57	-1%	13µM*	54%
NCCP(=O)(O)O	>57	-6%[5.75 µM]	-9%[8 µM]	3%[5.75 µM]
Cc1ccc(S(=O)(=O)C2(C(=O)Nc3nccs3)CC2)cc1	>57	12%	-5%	4µM*[single pt active]
COc1ccc(Oc2ncc3nc(-c4cccs4)c(=O)n(Cc4cccc(OC)c4)c3n2)cc1	>57	1%	?	-15%
N[C@@H](CSS(=O)(=O)O)C(=O)O	nt	-3%	?	11%
CN1[C@@H]2CC[C@H]1CC(O[C@@H](c1ccccc1)c1ccccc1N)C2 (some centres undefined)	>57	-2%	-14%	11%
CCN(CC)CCCCn1c(-c2ccccc2)nc2c(Nc3ccccc3)nc(C)nc21	nt	15%	16µM*	84%
Cc1ccc(-c2nnn(CC(=O)Nc3ccc(S(=O)(=O)N4CCC(C)CC4)cc3)n2)cc1	>57	6%	-25%	13µM*
SMILES	Prx2 Sm inh	AmpC det inh	Anthrax LT inh	AmpC nodet inh
CCC(Oc1ccc2ccccc2c1)C(=O)O (centres undefined)	>57	-1%	-12%	3%
O=C(C1CC(c2ccc(F)cc2)=NO1)N1CCCCC1 (centres undefined)	>57	-4%	6%	1%
Cc1nn2c(=O)cc(CSc3nc4ccccc4[nH]3)nc2s1	>57	13%	8%	4µM*[single pt active]
C[C@H](O)Cn1cnc2c1c(=O)n(C)c(=O)n2C	>57	0%[12.8 µM]	-21%[3.58 µM]	-1%[12.8 µM]
COc1ccc(OC)c(NC(=O)c2cc3n(n2)C(C(F)(F)F)CC(c2ccc4c(c2)OCO4)N3)c1 (centres undefined)	>57	4%	-29%	34%
COc1ccc(C2CC(c3cccc(C)c3)n3ncnc3N2)cc1 (centres undefined)	>57	15%	-2%	4µM*[single pt active]
CCCCNC(=O)c1ccc2nc(-c3ccco3)c(-c3ccco3)nc2c1	>57	8%	-8%	4µM*[single pt active]
CCOC(=O)CSc1nnc(N)s1	>57	2%	?	-11%
c1ccc(-c2ccc(-c3nc(-c4ccccn4)no3)cc2)cc1	nt	12%	3.2µM*	44%
O=C(NCCC1=CCCCC1)C1CCN(S(=O)(=O)c2cccc3nonc23)CC1	>57	10%	0%	20µM*[single pt active]
CSc1nnc(Cn2c(=O)sc3ccccc32)n1C	>57	12%	-12%	4µM*[single pt active]
O=C(Nc1ccccc1)c1ccc2nc(-c3ccco3)c(-c3ccco3)nc2c1	>57	-7%	?	-3%
COc1cccc(-c2nc(NCc3cnc(C)cn3)c3ccccc3n2)c1	>57	-23%	8%	15%
CCn1cc(C(=O)NCCCOC)c(=O)c2cc(S(=O)(=O)N(C)C)ccc21	>57	13%	-1%	3.2µM*[single pt active]
CCCCCCCCCCCCCC(=O)O[C@H]1[C@@H](C)[C@@]2(O)[C@@H](C=C(CO)C[C@]3(O)C(=O)C(C)=C[C@@H]23)C2C(C)(C)[C@]21OC(C)=O (some centres undefined)	>26	-6%	?	108%
COCCn1c(=O)c(-c2ccc(OC)cc2)nc2cnc(N3CCNCC3)nc21	>57	1%	?	44%
O=C(Nc1ccccc1)N1CC[C@@]2(CCCN(C(=O)c3ccncc3)C2)C1	>57	-1%	1%	2%
N[C@H](C(=O)N[C@@H]1C(=O)N2C(C(=O)O)=C(Cl)CS[C@@H]12)c1ccccc1	>57	-6%[12.8 µM]	8%[3.58 µM]	-11%[12.8 µM]
Cc1nc2ccc(S(=O)(=O)NC(C(=O)NC3CCCC3)C(C)C)cc2s1 (centres undefined)	>57	7%	5%	4µM*[single pt active]
CCC(=O)n1nc(-c2ccco2)nc1SCc1ccccc1	>57	-1%	-6%	4%
Cc1cnc(CNc2ccnc(-c3ccccc3C)n2)cn1	>57	8%	-5%	11%
CC1(C)Oc2cc3c(cc2O1)OC(C)(C)O3	nt	nt	-12%[8 µM]	nt
Cc1ccc2oc(=O)c3cc(C(=O)NCCN4CCN(C)CC4)sc3c2c1	>57	14%	-17%	4µM*[single pt active]
Cc1ccc2c(c1)NC(=O)C(CC(=O)NCCCN1CCCC1)O2 (centres undefined)	>57	9%	-5%	4µM*[single pt active]
CCNCCC1(CC)C(=O)NC(=O)NC1=O	>57	-2%[5.75 µM]	5%[8 µM]	-6%[5.75 µM]
COC(=O)c1ccc(C=O)cc1	nt	-4%	24%	-1%
CN(C)Cc1ccccc1-c1cncnc1Nc1ccncc1	>57	8%	-12%	-8%
COCCn1c(=O)c(-c2ccc(F)cc2)nc2cnc(OCc3ccccc3)nc21	>11	-1%	-4%	25%
COc1ccc(Cn2c(=O)[nH]c3cc(C(=O)NCCCN4CCCCC4)ccc3c2=O)cc1	>57	2%	6%	24%

Source: PubChem BioAssay (National Center for Advancing Translational Sciences (NCATS))
